Bioassay records (PubChem)
Sampled rows, rich in hits. Any-hit rate of the full collection: about 8.3%.
RORg inh – inhibitors of mouse ROR gamma transcriptional activity | P51450 | Potency, µM (highest dose often 53.6 µM), most hits filed as inhibitors | Drosophila S2 Gal4-RORgamma UAS-luciferase reporter, 20 h | hit rate 5.4% among 310,000 | AID 2551; also: nearly all actives have a fitted effect of over 60% in size
Target sequence (P51450 whole entry, looked up, the tested form may be a part): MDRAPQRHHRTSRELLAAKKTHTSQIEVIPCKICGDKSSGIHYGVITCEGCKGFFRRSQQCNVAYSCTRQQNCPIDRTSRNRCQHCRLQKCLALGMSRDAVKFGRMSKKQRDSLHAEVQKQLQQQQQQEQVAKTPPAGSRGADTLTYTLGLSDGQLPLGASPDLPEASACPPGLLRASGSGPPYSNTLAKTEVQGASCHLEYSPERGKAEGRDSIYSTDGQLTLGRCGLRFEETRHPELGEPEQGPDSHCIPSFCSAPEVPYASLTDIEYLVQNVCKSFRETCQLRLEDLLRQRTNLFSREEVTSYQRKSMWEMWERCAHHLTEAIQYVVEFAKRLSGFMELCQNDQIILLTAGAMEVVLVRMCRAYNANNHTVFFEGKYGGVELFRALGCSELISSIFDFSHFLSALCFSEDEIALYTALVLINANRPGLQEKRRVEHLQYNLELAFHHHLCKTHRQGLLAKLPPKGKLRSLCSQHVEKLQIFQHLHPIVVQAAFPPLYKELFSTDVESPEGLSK
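Using a luciferase readout, inhibitors were identified by reduced reporter activity in Drosophila cells coexpressing a copper-inducible Gal4–ROR gamma fusion and UAS-driven Photinus luciferase, incubated 20 hr after 700 uM copper sulfate.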
VP16 counter – counter-screen for ROR gamma inhibitors: Gal4-VP16 reporter; AID 2546; Drosophila S2 Gal4-VP16 UAS-luciferase, luminescence, 20 h; hit rate 3.5% among 310,000; Potency, µM (top dose mostly 53.6 µM), hits mostly inhibitors;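 also: Gal4-VP16 expression switched on by copper sulfate through the metallothionein promoter; nearly all actives have a fitted effect of over 50% in size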
Giardia kill – Giardia lamblia killing. Giardia lamblia trophozoite viability. activity change, % at 7.66 µM, hits read low. hit rate 0.15% among 340,000. AID 540267; in the data active = activity change below about -80%; inconclusive = between about -30% and that limit;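 also: parasites exposed to compound for two days anaerobically before the ATP read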
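Trophozoites 100 cells/well + cpd; 48 hrs, 37 deg C, anaerobic. ATPLite 1-Step added, 15-30 min RT, luminescence read (ATP-based viability).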
Chronic BCR inh – blocks chronic active B-cell receptor signaling; ABC-DLBCL IkBa-CBG/CBR reporter, luminescence ratio, 4 h; AID 493014; Potency, µM (titrated, usually from 46.1 µM), usual class: inhibitors; hit rate 0.05% among 340,000; active = well fitted inhibition curve with a large enough effect in the signal ratio, with a control signal flat, not every such curve was filed as active; inconclusive = small, poorly fitted or top-dose-only effect, or effect the other way, or a change in a side signal; the % refers to the signal ratio
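Compounds up to 46 uM were incubated four hours with TMD8 cells whose green CBG68 luciferase is fused to IkappaBalpha; red CBR luminescence normalised the signal, and concentration-effect curves were fitted to fusion, red and ratio data.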
SW480 rereplic – induces DNA re-replication in SW480 colon adenocarcinoma cells; SW480 DNA re-replication, Hoechst DNA content imaging, 48 h; Potency, µM (series often up to 46.1 µM), most hits filed as activators; hit rate 1.8% among 340,000; also: nearly all actives have a fitted effect of over 55% in size
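Image-based DNA-content assay: after two days of treatment, nuclei were labelled with the DNA dye Hoechst and imaged, and hits were compounds raising the count of nuclei showing high fluorescence intensity.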
MCF10A rereplic – induces DNA re-replication in MCF 10a normal breast cells. MCF 10A DNA re-replication, Hoechst nuclear intensity, 48 h. hit rate 2.9% among 350,000. Potency, µM (titrated, usually from 46.1 µM), actives largely listed as activators. AID 624296; also: nearly all actives have a fitted effect of over 50% in size
Each line names hits and unclear results; the compound was inactive in the other large screens; ! = not confirmed by another sample. Unless noted, calls follow the shape of the dose curve; as a rule, active = well fitted curve in the direction sought with a large enough effect; inconclusive = small, poorly fitted or top-dose-only effect, or another doubt; inactive = no such curve, though single readings can be large; an effect the other way counts as inactive or inconclusive.

CN(Cc1ccccc1)c1nc(N)nc(Cl)c1C=O	Chronic BCR inh inconclusive, SW480 rereplic 4.61µM
Cc1noc(C)c1NC(=O)N(C)C[C@H]1Oc2ccc(NS(=O)(=O)c3c(C)noc3C)cc2C(=O)N([C@H](C)CO)C[C@@H]1C	none (no result: RORg inh, VP16 counter)
COc1cc(NC(=S)Nc2ncccc2C)cc(OC)c1OC	RORg inh 13µM, MCF10A rereplic inconclusive
CCCC(=O)NC(=S)Nc1cccc(Cl)c1N1CCCCC1	RORg inh 0.63µM, VP16 counter 1µM, MCF10A rereplic inconclusive
O=C(NCc1ccco1)/C(=C/c1ccco1)NC(=O)c1ccco1	none
Cc1cc(C)c2cc(C#N)c(N3CCCN(C(=O)c4cnccn4)CC3)nc2c1	MCF10A rereplic 20.6µM
N#C/C(=C/c1ccc(CNC(=O)C(=O)Nc2cc(Cl)cc(Cl)c2)o1)C(=O)NCc1cccnc1	none
O=C1CS/C(=N\NC(=O)c2ccccc2)N1	RORg inh 2.82µM, VP16 counter 15.8µM
c1ccc(C2=NN(c3ccccc3)CC2)cc1	RORg inh inconclusive, Chronic BCR inh inconclusive, SW480 rereplic 16.4µM, MCF10A rereplic 20.6µM
O=C(CCC(=O)N(CC(=O)NC1CCCC1)Cc1ccccc1)Nc1nccs1	none
COc1ccc(/C=C(\C#N)c2nc3ccc(C)cc3[nH]2)cc1Oc1ccc(C(F)(F)F)cc1[N+](=O)[O-]	SW480 rereplic inconclusive, MCF10A rereplic 23µM
Cc1ccc2nc(C)c(C(=O)NN=C3CCCCCC3)n2c1	RORg inh 12.6µM, Chronic BCR inh inconclusive, SW480 rereplic inconclusive, MCF10A rereplic inconclusive
Cc1cc(C)cc(N(C(=O)c2csnn2)C(C(=O)NC2CCCC2)c2cccnc2)c1 (centres undefined)	none
Cc1cc2c(C)cc(=O)oc2c2c1NCCC2	SW480 rereplic inconclusive, MCF10A rereplic 13µM (no result: Chronic BCR inh)
CCN1C(=O)[C@H]2[C@@H](c3ccc(C)cc3)N3C(=O)N(c4ccccc4)C(=O)[C@@]3(CC)[C@H]2C1=O	SW480 rereplic inconclusive, MCF10A rereplic inconclusive
C=CCNC(=S)Nc1cccc2ccccc12	none
O=C(OCC(=O)N(CCc1ccccc1)Cc1ccccc1)c1ccccc1NCCO	Chronic BCR inh inconclusive
CCCCNS(=O)(=O)c1ccc(NS(=O)(=O)c2c(C)cc(C)cc2C)cc1	Chronic BCR inh inconclusive, SW480 rereplic inconclusive, MCF10A rereplic 4.6µM
Cc1n[nH]c(=S)n1/N=C/c1ccccc1	RORg inh inconclusive, VP16 counter inconclusive
CC(C)(C)OC(=O)NCc1ccc(NC(=O)c2nc[nH]c2C(=O)NCCNC(=O)c2[nH]cnc2C(=O)Nc2ccc(CNC(=O)OC(C)(C)C)cc2)cc1	SW480 rereplic inconclusive, MCF10A rereplic 23µM (no result: RORg inh, VP16 counter)
O=C(Nc1c2c(nc3ccccc13)CCCC2)c1ccccc1Cl	SW480 rereplic 7.3µM
Cc1ccccc1N=C(NO)c1cccnc1	none
CSc1ccccc1C(=O)Nc1nc2ccccc2[nH]1	RORg inh 5.01µM, VP16 counter inconclusive, Chronic BCR inh inconclusive
CC1(C)Cc2c(sc3nc(-c4ccccc4)oc(=O)c23)CO1	RORg inh inconclusive, Chronic BCR inh inconclusive
Cc1ccc(NC(=O)C2CCN(S(C)(=O)=O)CC2)c(C)c1	MCF10A rereplic 4.11µM
O=C1Nc2ccccc2N(O)N1c1ccc(Cl)cc1	MCF10A rereplic inconclusive
Cc1ccc(C)c(NC(=O)CSc2nc3nc(-c4cccs4)cc(C(F)(F)F)c3c(=O)[nH]2)c1	Chronic BCR inh inconclusive, MCF10A rereplic 20.6µM
CCCc1cc(-c2[nH]ncc2-c2ccc3c(c2)OCCCO3)c(O)cc1OC	RORg inh 3.5µM, VP16 counter inconclusive, Chronic BCR inh inconclusive (no result: Giardia kill, SW480 rereplic, MCF10A rereplic)
Cn1c(NCCc2ccccc2)cc(=O)n(C)c1=O	Chronic BCR inh inconclusive
COc1ccc(-c2ccc3ccccc3n2)cc1	RORg inh inconclusive, VP16 counter inconclusive, Chronic BCR inh inconclusive
O=C(CO/N=C/c1ccc(Cl)cc1Cl)NNC(=O)c1ccc(Cl)cc1Cl	RORg inh 0.089µM, VP16 counter inconclusive, Chronic BCR inh inconclusive
Cc1ccc(-c2nn(-c3ccccc3)cc2/C=N/n2c(-c3cccs3)n[nH]c2=S)cc1	RORg inh inconclusive, Chronic BCR inh inconclusive, SW480 rereplic inconclusive
CCN(c1cccc(C)c1)S(=O)(=O)c1ccc2[nH]cc(C(=O)NCCCOC)c(=O)c2c1	none (no result: RORg inh, VP16 counter, Giardia kill, SW480 rereplic, MCF10A rereplic)
COc1cccc(C2CN(c3ccc(F)cc3F)N=C2c2cccs2)c1OC (centres undefined)	SW480 rereplic 4.11µM, MCF10A rereplic inconclusive
CC(SC1=NCCS1)C(=O)Nc1nnc(-c2ccc(F)cc2)s1 (centres undefined)	RORg inh 7.94µM, VP16 counter inconclusive
FC(F)(F)c1nc2ccccc2nc1N/N=C\c1ccccc1	RORg inh 3.5µM, VP16 counter 13µM, Chronic BCR inh inconclusive
c1ccc(-c2nnc(-c3ccccn3)s2)nc1	RORg inh 1.78µM, Chronic BCR inh inconclusive
CCOC(=O)[C@@H]1[C@H]2COc3ccc(Br)cc3[C@@H]2N2C(=O)N(c3ccccc3)C(=O)[C@@]12C	RORg inh 10µM
O=C(CSc1cccc[n+]1[O-])c1cc(Cl)ccc1Cl	RORg inh 11µM, VP16 counter inconclusive, Chronic BCR inh inconclusive, SW480 rereplic inconclusive
Cc1ccc(NC(=O)CCCC(=O)OC(C)C(=O)c2ccccc2)cc1 (centres undefined)	none
CCOc1ccccc1-c1cc(C(=O)N/N=C/c2cccnc2)c2ccccc2n1	none (no result: RORg inh, VP16 counter, Chronic BCR inh)
O=C(NCc1cccnc1)/C(=C\c1ccc(-c2cccc(Cl)c2)o1)S(=O)(=O)c1ccccc1	RORg inh inconclusive, VP16 counter 13µM, Chronic BCR inh inconclusive, SW480 rereplic inconclusive, MCF10A rereplic 7.3µM
COc1ccc(-n2c(=O)c(-c3cccc(Cl)c3)nc3cncnc32)cc1	none (no result: Giardia kill, Chronic BCR inh, SW480 rereplic, MCF10A rereplic)
O=C(Nc1ccc(C(=O)N2CCOCC2)cc1)C1CCC1	SW480 rereplic inconclusive (no result: RORg inh, VP16 counter, Chronic BCR inh)
COc1cc(C(=O)ON=C2C=C(C)C(=O)C(C)=C2)cc(OC)c1OC	SW480 rereplic inconclusive, MCF10A rereplic inconclusive
Nc1ccc2nc(-c3ccccc3)[nH]c2c1	RORg inh 13µM, VP16 counter inconclusive, Chronic BCR inh inconclusive, MCF10A rereplic inconclusive
O=C(Cn1c(=O)oc2ccccc21)NC(=O)NCc1ccccc1	none
c1ccc2c(-c3c[nH]c4ccccc34)c3ccccc3nc2c1	Chronic BCR inh inconclusive, SW480 rereplic inconclusive, MCF10A rereplic 8.2µM
S=C(Nc1ccc(Oc2ccc(NC(=S)NC3CCCCC3)cc2)cc1)NC1CCCCC1	RORg inh 1µM, VP16 counter inconclusive
O=c1c(Cl)c(O)c2cccc3c4ccccc4n1c23	MCF10A rereplic 23µM
CCOCCc1c(O)nc(SCC)[nH]c1=O	none
